In paper PMC12864922, “TDP-43 directly inhibits mRNA accumulation in neurites through modulation of mRNA stability”:
Where a chain is given by its changes, count along the chain named. In all, about 9,900 sequences were measured (“r (bound/input frequency ratio)”: median about 0.7, highest 2% from about 6.5 on). For the sample, the highest values were picked, then their nearest neighbours and some sequences at random.

B1: ENSMUSG00000061578.1440|Ksr2 (ssRNA)
RNA: GGGAGUUCUACAGUCCGACGAUCGCUUCGAUAUCCGCAUGCUAUAGAUGCCAAUCAGGAAGGCAAGUAGGAUGGAUGGAUGAGUGAGUGGAUAGGUAGGUAUAUAAAUGGAUGGAUGGGUGAUGGAUGGGUAAAUGAAUGGAUAGGUAUGUGAAUGAAUGGAUGAUGGAUGAAUGGAUGGGUAGGUGGGUAGAUAGGUAUAUGAAUGAAUGGAUGAAUGGAUGGGUGAAUGGAUGGAUAGGUAUGUGAAUAAAUGGAUGGAUGGAUGGAUUGAUUUGUGAAUGAAUGGAUGAAUGGAUGGGUACUCUUGCGGUCGCACUAGUGUGGAAUUCUCGGGUGUCAAGG
B2: ENSMUSG00000061578.1445|Ksr2 (ssRNA)
RNA: GGGAGUUCUACAGUCCGACGAUCGCUUCGAUAUCCGCAUGCUAGAUGGAUGAGUGAGUGGAUAGGUAGGUAUAUAAAUGGAUGGAUGGGUGAUGGAUGGGUAAAUGAAUGGAUAGGUAUGUGAAUGAAUGGAUGAUGGAUGAAUGGAUGGGUAGGUGGGUAGAUAGGUAUAUGAAUGAAUGGAUGAAUGGAUGGGUGAAUGGAUGGAUAGGUAUGUGAAUAAAUGGAUGGAUGGAUGGAUUGAUUUGUGAAUGAAUGGAUGAAUGGAUGGGUAGGUGGGUGGAUGCAUAGGCAAGUAGAUGAACUCUUGCGGUCGCACUAGUGUGGAAUUCUCGGGUGUCAAGG
B3: ENSMUSG00000061578.1443|Ksr2|85:89;180:184 (ssRNA)
RNA: GGGAGUUCUACAGUCCGACGAUCGCUUCGAUAUCCGCAUGCUAGCAAGUAGGAUGGAUGGAUGAGUGAGUGGAUAGGUAGGUAUAUAAAUGGAUGGAUGGGUGAUGGAUGGGUAAAUGAAUGGAUAGCAUACUGAAUGAAUGGAUGAUGGAUGAAUGGAUGGGUAGGUGGGUAGAUAGGUAUAUGAAUGAAUGGAUGAAUGGAUGGGUGAAUGGAUGGAUAGCAUACUGAAUAAAUGGAUGGAUGGAUGGAUUGAUUUGUGAAUGAAUGGAUGAAUGGAUGGGUAGGUGGGUGGAUGCAUAGGCUCUUGCGGUCGCACUAGUGUGGAAUUCUCGGGUGUCAAGG
B4: ENSMUSG00000061578.1444|Ksr2 (ssRNA)
RNA: GGGAGUUCUACAGUCCGACGAUCGCUUCGAUAUCCGCAUGCUAAGGAUGGAUGGAUGAGUGAGUGGAUAGGUAGGUAUAUAAAUGGAUGGAUGGGUGAUGGAUGGGUAAAUGAAUGGAUAGGUAUGUGAAUGAAUGGAUGAUGGAUGAAUGGAUGGGUAGGUGGGUAGAUAGGUAUAUGAAUGAAUGGAUGAAUGGAUGGGUGAAUGGAUGGAUAGGUAUGUGAAUAAAUGGAUGGAUGGAUGGAUUGAUUUGUGAAUGAAUGGAUGAAUGGAUGGGUAGGUGGGUGGAUGCAUAGGCAAGUACUCUUGCGGUCGCACUAGUGUGGAAUUCUCGGGUGUCAAGG
B5: ENSMUSG00000061578.1442|Ksr2 (ssRNA)
RNA: GGGAGUUCUACAGUCCGACGAUCGCUUCGAUAUCCGCAUGCUAAGGAAGGCAAGUAGGAUGGAUGGAUGAGUGAGUGGAUAGGUAGGUAUAUAAAUGGAUGGAUGGGUGAUGGAUGGGUAAAUGAAUGGAUAGGUAUGUGAAUGAAUGGAUGAUGGAUGAAUGGAUGGGUAGGUGGGUAGAUAGGUAUAUGAAUGAAUGGAUGAAUGGAUGGGUGAAUGGAUGGAUAGGUAUGUGAAUAAAUGGAUGGAUGGAUGGAUUGAUUUGUGAAUGAAUGGAUGAAUGGAUGGGUAGGUGGGUGGAUGCUCUUGCGGUCGCACUAGUGUGGAAUUCUCGGGUGUCAAGG
B6: ENSMUSG00000061578.1450|Ksr2 (ssRNA)
RNA: GGGAGUUCUACAGUCCGACGAUCGCUUCGAUAUCCGCAUGCUAUAAAUGGAUGGAUGGGUGAUGGAUGGGUAAAUGAAUGGAUAGGUAUGUGAAUGAAUGGAUGAUGGAUGAAUGGAUGGGUAGGUGGGUAGAUAGGUAUAUGAAUGAAUGGAUGAAUGGAUGGGUGAAUGGAUGGAUAGGUAUGUGAAUAAAUGGAUGGAUGGAUGGAUUGAUUUGUGAAUGAAUGGAUGAAUGGAUGGGUAGGUGGGUGGAUGCAUAGGCAAGUAGAUGAAUGAAUAUGUGGGUAGAAGGGUGAGUGGGUGCUCUUGCGGUCGCACUAGUGUGGAAUUCUCGGGUGUCAAGG
B7: ENSMUSG00000061578.1441|Ksr2 (ssRNA)
RNA: GGGAGUUCUACAGUCCGACGAUCGCUUCGAUAUCCGCAUGCUACCAAUCAGGAAGGCAAGUAGGAUGGAUGGAUGAGUGAGUGGAUAGGUAGGUAUAUAAAUGGAUGGAUGGGUGAUGGAUGGGUAAAUGAAUGGAUAGGUAUGUGAAUGAAUGGAUGAUGGAUGAAUGGAUGGGUAGGUGGGUAGAUAGGUAUAUGAAUGAAUGGAUGAAUGGAUGGGUGAAUGGAUGGAUAGGUAUGUGAAUAAAUGGAUGGAUGGAUGGAUUGAUUUGUGAAUGAAUGGAUGAAUGGAUGGGUAGGUGGGCUCUUGCGGUCGCACUAGUGUGGAAUUCUCGGGUGUCAAGG
B8: ENSMUSG00000061578.1448|Ksr2 (ssRNA)
RNA: GGGAGUUCUACAGUCCGACGAUCGCUUCGAUAUCCGCAUGCUAUAGGUAGGUAUAUAAAUGGAUGGAUGGGUGAUGGAUGGGUAAAUGAAUGGAUAGGUAUGUGAAUGAAUGGAUGAUGGAUGAAUGGAUGGGUAGGUGGGUAGAUAGGUAUAUGAAUGAAUGGAUGAAUGGAUGGGUGAAUGGAUGGAUAGGUAUGUGAAUAAAUGGAUGGAUGGAUGGAUUGAUUUGUGAAUGAAUGGAUGAAUGGAUGGGUAGGUGGGUGGAUGCAUAGGCAAGUAGAUGAAUGAAUAUGUGGGUAGAAGCUCUUGCGGUCGCACUAGUGUGGAAUUCUCGGGUGUCAAGG
B9: ENSMUSG00000061578.1439|Ksr2 (ssRNA)
RNA: GGGAGUUCUACAGUCCGACGAUCGCUUCGAUAUCCGCAUGCUAUUGAUUUAGAUGCCAAUCAGGAAGGCAAGUAGGAUGGAUGGAUGAGUGAGUGGAUAGGUAGGUAUAUAAAUGGAUGGAUGGGUGAUGGAUGGGUAAAUGAAUGGAUAGGUAUGUGAAUGAAUGGAUGAUGGAUGAAUGGAUGGGUAGGUGGGUAGAUAGGUAUAUGAAUGAAUGGAUGAAUGGAUGGGUGAAUGGAUGGAUAGGUAUGUGAAUAAAUGGAUGGAUGGAUGGAUUGAUUUGUGAAUGAAUGGAUGAAUGGACUCUUGCGGUCGCACUAGUGUGGAAUUCUCGGGUGUCAAGG
B10: ENSMUSG00000061578.1444|Ksr2|79:83;174:178 (ssRNA)
RNA: B4 RNA with G122C, U123A, A124U, U125A, G126C, G217C, U218A, A219U, U220A, G221C
B11: ENSMUSG00000061578.1446|Ksr2 (ssRNA)
RNA: GGGAGUUCUACAGUCCGACGAUCGCUUCGAUAUCCGCAUGCUAUGAGUGAGUGGAUAGGUAGGUAUAUAAAUGGAUGGAUGGGUGAUGGAUGGGUAAAUGAAUGGAUAGGUAUGUGAAUGAAUGGAUGAUGGAUGAAUGGAUGGGUAGGUGGGUAGAUAGGUAUAUGAAUGAAUGGAUGAAUGGAUGGGUGAAUGGAUGGAUAGGUAUGUGAAUAAAUGGAUGGAUGGAUGGAUUGAUUUGUGAAUGAAUGGAUGAAUGGAUGGGUAGGUGGGUGGAUGCAUAGGCAAGUAGAUGAAUGAAUACUCUUGCGGUCGCACUAGUGUGGAAUUCUCGGGUGUCAAGG
B12: ENSMUSG00000061578.1451|Ksr2|37:41;132:136 (ssRNA)
RNA: GGGAGUUCUACAGUCCGACGAUCGCUUCGAUAUCCGCAUGCUAGAUGGAUGGGUGAUGGAUGGGUAAAUGAAUGGAUAGCAUACUGAAUGAAUGGAUGAUGGAUGAAUGGAUGGGUAGGUGGGUAGAUAGGUAUAUGAAUGAAUGGAUGAAUGGAUGGGUGAAUGGAUGGAUAGCAUACUGAAUAAAUGGAUGGAUGGAUGGAUUGAUUUGUGAAUGAAUGGAUGAAUGGAUGGGUAGGUGGGUGGAUGCAUAGGCAAGUAGAUGAAUGAAUAUGUGGGUAGAAGGGUGAGUGGGUGGAUGAACUCUUGCGGUCGCACUAGUGUGGAAUUCUCGGGUGUCAAGG
B13: ENSMUSG00000058297.485|Spock2 (ssRNA)
RNA: GGGAGUUCUACAGUCCGACGAUCGCUUCGAUAUCCGCAUGCUACUGGAGCUGCCCUACUAAGAGCCUCCUUAGCCCUGGGUGCUGGGAAGGAUGGUGUACGUUGGGGAAGUUUGAGGUUGGAGAGAGUAAAUGUGCCUUGAGAGACCACUCAGAGGUCCCAGGAGGAACGGGGGCGGGGCUUAGCCUGGGAGUUCUGGCAGGAGGCAAAGUUGGUGAGAGUCCUGGGACAUCUUACCCCCAGUGUUCCACAGGAGUCGUGACCACGUGUGAUGGGUGGGCACAGGUCUGCCUUGCUCCAGCCCCUCUUGCGGUCGCACUAGUGUGGAAUUCUCGGGUGUCAAGG

What follows are binders tested against TDP-43 (Homo sapiens, UniProt Q13148 1-414) (assay: RNA Bind-n-Seq with designed 260-mer pool; 25 mM Tris-HCl, 150 mM KCl, 3 mM MgCl2, BSA (printed 500 mg/mL), 20 units/mL SUPERase IN; pH not stated; 500 nM RNA pool, 1 h, 4 C; TDP-43 5, 50, 500 nM; high values mean tight binding). Conditions: protein: recombinant; tags: SBP (GST cleaved off with PreScission; pGEX-GST-SBP).
Chain of TDP-43 (Q13148 whole entry): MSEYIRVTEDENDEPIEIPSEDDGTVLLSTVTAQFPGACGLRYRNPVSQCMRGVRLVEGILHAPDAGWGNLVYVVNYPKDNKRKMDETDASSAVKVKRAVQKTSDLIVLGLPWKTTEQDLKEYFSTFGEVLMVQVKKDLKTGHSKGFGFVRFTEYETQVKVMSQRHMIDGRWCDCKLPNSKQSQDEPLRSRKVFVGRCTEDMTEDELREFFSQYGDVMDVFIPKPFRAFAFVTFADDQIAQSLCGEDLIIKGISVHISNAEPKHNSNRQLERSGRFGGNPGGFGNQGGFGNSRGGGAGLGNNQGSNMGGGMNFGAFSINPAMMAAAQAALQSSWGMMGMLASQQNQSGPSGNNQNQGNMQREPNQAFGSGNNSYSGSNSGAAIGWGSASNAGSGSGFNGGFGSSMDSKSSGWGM
In short: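 Streptavidin beads captured recombinant SBP-tagged TDP-43 at 5, 50 or 500 nM, and the beads were incubated for 1 h at 4 °C with 500 nM of an in vitro-transcribed pool of 260-nt 3′ UTR oligos in 25 mM Tris-HCl, 150 mM KCl, 3 mM MgCl2, BSA and SUPERase IN. After washing, bound RNA was eluted with biotin, reverse transcribed, PCR-amplified and sequenced. Binding is reported as R, the mapped-read-normalized abundance of each oligo in the bound sample divided by its abundance in the input. Two independent protein batches served as duplicates.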

Binder | binding signal
B1 | 11.5 R (bound/input frequency ratio)
B2 | 4.8 R (bound/input frequency ratio)
B3 | 6.75 R (bound/input frequency ratio)
B4 | 3.7 R (bound/input frequency ratio)
B5 | 7.5 R (bound/input frequency ratio)
B6 | 4.15 R (bound/input frequency ratio)
B7 | 5.22 R (bound/input frequency ratio)
B8 | 6.14 R (bound/input frequency ratio)
B9 | 6.02 R (bound/input frequency ratio)
B10 | 5.84 R (bound/input frequency ratio)
B11 | 11 R (bound/input frequency ratio)
B12 | 5.32 R (bound/input frequency ratio)
B13 | 5.55 R (bound/input frequency ratio)
